From PubChem BioAssay (Tox21)
Inconclusive results are not listed. A number with no mark means an inactive call. The source made the active and inactive calls. Calls come from the whole dose curve; as a rule, active = well fitted activation curve with a large enough effect in the repeat runs; inconclusive = weak or mixed curves; inactive = flat fitted curve, though single readings scatter.

experiment: A CellTox Green Cytotoxicity Assay to monitor cytotoxicity in HEK293 cells - 16 hour (AID 1224888); conditions: CellTox Green fluorescence; series mostly up to 76.8 µM; activity change: at the top concentration; note: nearly all actives have a fitted effect of over 35% in size
From the text: National Center for Advancing Translational Sciences [NCATS]
NIH Chemical Genomics Center [NCGC]
U.S. Environmental Protection Agency [EPA]
National Institutes of Environmental Health Sciences [NIEHS]
National Toxicology Program [NTP]
Cell-based models are critical for drug discovery. Determining the natural cytotoxic effects resulting from test compounds is an essential research activity. A CellTox Green Cytotoxicity Assay to monitor cytotoxicity in real time of continues cell culture during 40 hours of the compound treatment was used to screen Tox21 10K library compounds in Hek293 cells. CellTox Green Cytotoxicity Assay is a nonlytic, homogeneous, biofluorescent method to measure cytotoxicity in cell culture after experimental manipulation. The assay system uses a proprietary asymmetric cyanine dye that is excluded from viable cells but preferentially stains the dead cell's DNA. […] Viable cells produce no appreciable increases in fluorescence. Therefore, the fluorescence signal produced by the binding interaction with dead cell DNA is proportional to cytotoxicity.
The mixture of Hek293 cell suspension and reagents were dispensed at 600cells/6 ul/well in 1536-well tissue culture treated black solid bottom plates using a Multidrop dispenser. After the assay plates were incubated at a 37 C/5% CO2 incubator for 5 hours, 23 nL of compounds dissolved in DMSO, positive and negative controls was transferred to the assay plate by a pintool work station. The plates were incubated at 37 C for 40 hours. The fluorescence intensity were measured at 0h, 8h, 16h, 24h, 32h and 40h time points using ViewLux plate reader during compound treatment.
% is set by controls: 0 for no effect and ±100 for the full control effect; potency is the fitted concentration of half-maximal effect.

Structure (SMILES)	activity change	Potency
C=CCCC#N	-0.509%	–
CC1N=C(N)OC1c1ccccc1 (stereo not given)	-20.2%	–
BrCC1CO1 (stereo not given)	5.58%	–
CN1C(=O)COc2c(C(=O)NC3CN4CCC3CC4)cc(Cl)cc21 (stereo not given)	0.545% [at 35.3 µM, hits give high values]	–
CC(Cc1ccccc1)NCCn1cnc2c1c(=O)n(C)c(=O)n2C (stereo not given)	-16.4%	–
CCCN1CCC[C@@H]2Cc3nc(N)ncc3C[C@H]21	–	19 µM (active)
O=C(Cl)C(Cl)(Cl)Cl	-5.89%	–
NC1(c2ccccc2)CCCCC1	-2.21%	–
CCCCOC(C)=O	10.3%	–
O=C(NC(=O)c1c(F)cccc1F)Nc1cc(Cl)c(F)c(Cl)c1F	-0.98%	–
CC1=C2[C@H]3OC(=O)[C@@H](C)[C@@H]3CC[C@@]2(C)C=CC1=O	3.71% [at 35.3 µM, hits give high values]	–
CC(C)N(Cc1ccccc1)C(=O)C(C)(C)C	0.179%	–
N#CN	-2.64% [at 200 µM, hits give high values]	–
CCOP(=S)(OCC)Oc1ccc(Cl)cc1Cl	6.02%	–
CN(C)CCN(C)C	-3.22%	–
CN(C)C(=O)Oc1cc(OC(=O)N(C)C)cc(C(O)CNC(C)(C)C)c1 (stereo not given)	-11.4% [at 35.3 µM, hits give high values]	–
COc1ccc(CN2CCNCC2)c(OC)c1OC	3.86% [at 35.3 µM, hits give high values]	–
CC[C@H](N)c1ccccc1	4.17%	–
Cc1ccc(S(=O)(=O)N[C@@H](CCCCN)C(=O)CCl)cc1	0.394% [at 35.3 µM, hits give high values]	–
CCN[C@@H](C)Cc1cccc(C(F)(F)F)c1	-11.8% [at 35.3 µM, hits give high values]	–

Structure (SMILES)	activity change	Potency
Cn1c(N)nc2c3cccnc3ccc21	-11.8%	–
ClCCCCCCCl	-6.13%	–
C[C@@H](N)[C@@H](O)c1ccccc1	-1.79% [at 35.3 µM, hits give high values]	–
CCCOc1nn(C(=O)NS(=O)(=O)c2ccccc2C(=O)OC)c(=O)n1C	-17.5%	–
C=CCN1CC[C@]23CCCC[C@H]2[C@H]1Cc1ccc(O)cc13	-6.88% [at 35.3 µM, hits give high values]	–
COc1cc(CCN)cc(OC)c1OC	18.8%	–
[P]#[In]	-5.58%	–
Cc1ccc2cc(C)ccc2c1	8.39%	–
c1cncc([C@@H]2CCCCN2)c1	11.4%	–
Cn1c(CCCC(=O)O)nc2cc(N(CCCl)CCCl)ccc21	5.58% [at 35.3 µM, hits give high values]	–
C1CN2CCC1CC2	-0.44% [at 35.3 µM, hits give high values]	–
CCN[C@H](C)Cc1cccc(C(F)(F)F)c1	20.2%	–
COc1ccccc1OC	8.79%	–
CC[C@@H](CO)NC(=O)[C@@H]1C=C2c3cccc4c3c(cn4C)C[C@H]2N(C)C1	-9.96% [at 35.3 µM, hits give high values]	–
CCOP(=O)(CN(CCO)CCO)OCC	9.8%	–
C=C(C)[C@H]1CN[C@H](C(=O)O)[C@H]1CC(=O)O	-5.16% [at 35.3 µM, hits give high values]	–
CC(C)(C)NC[C@H](O)c1ccc(O)cc1Cl	1.1% [at 35.3 µM, hits give high values]	–
Cc1cccc2sc3nncn3c12	-10.7%	–
CCNc1nc(NCC)nc(SC)n1	-12.1%	–
O=C1C2CC=CCC2C(=O)N1SC(Cl)(Cl)Cl (stereo not given)	27%	–
